Results reported in PubChem BioAssay (NCI).
The panel holds about 83,000 compounds, 20% with a hit somewhere; the sample as a whole holds those more often.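 Growth was measured after 48 h exposure to one concentration of compound in 96-well plates. Values under 10 count as active.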 A number with no mark means an inactive call. Calls of active or inactive are those of the source.

How the values were obtained:
Assay in all cases: NCI-60 one-dose screen, 48 h (100 = growth as untreated, 0 = no growth, -100 = all killed)
Conditions in all cases: 10 µM unless noted
[1] = tested on: NCI-H23 lung
[2] = tested on: NCI-H226 lung
[3] = tested on: NCI-H322M lung
[4] = tested on: HOP-62 NSCLC
[5] = tested on: NCI-H460 lung
[6] = tested on: HOP-92 NSCLC
[7] = tested on: NCI-H522 lung
[8] = tested on: A549/ATCC NSCLC
[9] = tested on: 786-0 renal
[10] = tested on: COLO 205 colon

Row | SMILES | growth [1] | growth [2] | growth [3] [%] | growth [4] | growth [5] | growth [6] | growth [7] | growth [8] | growth [9] | growth [10]
1 | Cn1c(I)c(C#C[Si](C)(C)C)c(=O)[nH]c1=O | 17.9% | 78.9% | 115 | 76.4% | 104% | -82.8% (active) | -58.7% (active) | 86.3% | -10.8% (active) | -59% (active)
2 | O=C(Nc1ccc(F)cc1)Nc1ccc(Cl)c([N+](=O)[O-])c1 | -1.96% (active) | 16% | 28.4 | 38.8% | 3.03% (active) | -8.16% (active) | 2.42% (active) | 17.1% | 26.7% | 12%
3 | CC(=O)O[C@@H]1[C@@H](OC(C)=O)[C@H](OC(C)=O)CO[C@H]1Nc1cccc2ccccc12 | 94.8% | 97.2% | 94.4 | 94.1% | 98% | 104% | 68.3% | 102% | 107% | 99.7%
4 | CC(C)(c1ccc(OCC(O)CNCc2ccco2)cc1)c1ccc(OCC(O)CNCc2ccco2)cc1 (stereo not given) | 93.4% | 94.6% | 99.4 | 82.2% | 98% | 57.4% | 86% | 81.2% | 70.8% | 85.5%
5 | C#C[C@@]1(O)[C@@H](CO)O[C@@H](n2cc(C(F)(F)F)c3c(N)ncnc32)[C@@H]1O | 2.72% (active) | -12.1% (active) | 16 | 7.02% (active) | 2.05% (active) | -13.7% (active) | -52.5% (active) | -4.98% (active) | 4.52% (active) | -77.1% (active)
6 | Cc1ccc2[nH]c3nc4cccnc4c(C)c3c2c1 | 36.5% | 77.9% | 44.4 | 63.2% | 11.4% | 115% | 70.3% | 74.5% | 107% | 101%
7 | CC(C)(C)C(=O)Nc1nc2c(s1)CCc1ccn(S(=O)(=O)c3ccccc3)c1-2 | 82.5% | 92.4% | 83.3 | 93.4% | 96.2% | 96.2% | 66.7% | 76.6% | 81.8% | 112%
8 | O=C(O)c1cc2ccccc2cc1Nc1ccccc1 | 84.6% | 93.8% | 108 | 82.3% | 91.8% | 91.3% | 80.6% | 87.6% | 101% | 122%
9 | O=C(C[n+]1ccccc1Cl)c1ccc2c(c1)CCCC2 | 92% | 112% | 106 | 90.6% | 107% | 95.1% | 87.4% | 85.6% | 75.5% | 56.3%
10 | O=C(NCCNc1nccc(-c2c(-c3cccc(O)c3)nc3sccn23)n1)Nc1cc(C(F)(F)F)cc(C(F)(F)F)c1 | 90.9% | 101% | 87 | 118% | 51.8% | 74.4% | 69.5% | 57.7% | 82% | 45.1%
11 | CCc1c(C)c2cc3c(c(C)c2oc1=O)OCC(=O)N3 | 63.5% | 52.4% | 60.7 | 73.5% | 43.2% | 50.7% | 58.2% | 47% | 48.2% | 83%
12 | O=[N+]([O-])c1cccc(C(c2ccccc2)c2ccccc2)c1 | 87.5% | 76.9% | 90.6 | 88.7% | 87.5% | 63.9% | 79.1% | 87.7% | 97.3% | 95.2%
13 | COc1cc(NC(C)CCCN2C(=O)c3ccccc3C2=O)c2nccc(C)c2c1OC (stereo not given) | 90.1% | 94.1% | 102 | 103% | 108% | 60.1% | 75.2% | 93.9% | 94.2% | 131%
14 | NS(=O)(=O)c1ccc(-n2nc(-c3ccc(Cl)cc3)ccc2=O)cc1 | 91.1% | 103% | 110 | 94.3% | 98% | 90.9% | 16% | 95.4% | 92.9% | 113%
